# Screening data deposited in PubChem BioAssay by National Center for Advancing Translational Sciences (NCATS).
# HT1080-NT tox: kills 2HG-producing HT-1080-NT fibrosarcoma cells | HT-1080-NT fibrosarcoma viability, CellTiter-Glo ATP luminescence, 48 h | Potency, µM (top dose mostly 46.1 µM), inactives show at the highest dose activity, negative = less viability, actives largely listed as cytotoxic | 1.6% of 360,000 active | AID 686970;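 further: NT is the 2HG producing partner of a matched IDH1 knockdown line; potency means the concentration at half of the fitted maximal effect; 0% = DMSO-treated cells and -100% = media-only wells without cells; nearly all actives have a fitted effect of over 55% in size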
#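 Luminescent CellTiter-Glo readout after 48 hours of compound exposure at 37 degrees C defined viability of HT-1080-NT cells. Activity was normalized to DMSO wells and cell-free media wells; concentration-response curves were fitted and assigned curve classes.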
# HT1080 IDH1KD tx: toxicity to HT-1080 IDH1 knockdown cells (counter line); HT-1080 IDH1 knockdown viability, ATP luminescence, 48 h; Potency, µM (series often up to 46.1 µM), for inactives: top-dose activity, negative = toxicity, hits mostly cytotoxic; 2% of 360,000 active; AID 686971;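 further: potency means the concentration at half of the fitted maximal effect; 0% = DMSO wells and -100% = cell-free medium wells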
#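 After a 2 h attachment period, IDH1KD HT-1080 cells took pin-transferred compound for 48 h at 37 °C; ATP-based luminescence after 10 min room-temperature reagent incubation reported viability.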
# TDP1 cell noCPT: qHTS for Inhibitors of human tyrosyl-DNA phosphodiesterase 1 (TDP1): qHTS in cells in absence of CPT | DT40 Tdp1-/- hTDP1 cells, no CPT, ATP luminescence, 48 h | Potency, µM (highest dose often 46.2 µM), for the others: top-dose activity change, negative = growth inhibition, actives largely listed as inhibitors | 15% of 420,000 active; further: potency means the concentration at half of the fitted maximal effect; nearly all actives have a fitted effect of over 55% in size
#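 Chicken DT40 Tdp1-/- cells complemented with human TDP1, screened without camptothecin (DMSO vehicle only), 400 cells/well. Compounds pin-transferred, cells incubated at 37 °C for at least 48 hr. Growth read as ATP-dependent luminescence (CellTiter-Glo, 30 min at RT).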
# DT40 TDP1 CPT: DT40-hTDP1 cell growth loss with CPT; 12% of 420,000 active; chicken DT40 Tdp1-/-;hTDP1 cells + 20 nM CPT, ATP luminescence, 48 h; Potency, µM (doses to about 46.2 µM), without a hit: at the top dose activity change, negative = growth inhibition, hits mostly inhibitors; AID 686979; further: potency means the concentration at half of the fitted maximal effect; nearly all actives have a fitted effect of over 55% in size
#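 Cell growth measured by CellTiter-Glo luminescence after a minimum 48 h, 37 C compound exposure with 20 nM CPT in Tdp1-knockout DT40 cells stably expressing hTDP1, seeded 400/well; qHTS titration format.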
# IL1B secr inh: inhibitors of inflammasome signaling (IL-1 beta secretion); 4.7% of 360,000 active; THP-1 LPS/ATP IL-1B secretion, AlphaLISA, 16 h; hits give low values; activity change, % at 57.5 µM; AID 743279; in the data active means activity change below about -50%; inconclusive means mostly about -30% to -49%
#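 Secreted IL-1B measured by AlphaLISA bead assay after 16 h compound exposure of THP-1 cells; compounds (final up to 57.5 uM) added 1 h before LPS (250 ng/mL) and ATP (1.25 mM) stimulation; lower signal means less secretion.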
# Active calls of the source: *; u = inconclusive; x = no result given. Shown are actives, neighbours in structure and some others; about 19% of the full set was active somewhere. Unless noted, the call rests on the fitted dose curve; in most records, active means well fitted curve in the direction sought with a large enough effect; inconclusive means small, poorly fitted or top-dose-only effect, or another doubt; inactive means no such curve, though single readings can be large; an effect the other way counts as inactive or inconclusive. Unless noted, on the % scale 0 is the no-effect control and ±100 the full control effect.
SMILES,HT1080-NT tox,HT1080 IDH1KD tx,TDP1 cell noCPT,DT40 TDP1 CPT,IL1B secr inh
O=C(CCCCCn1c(=O)[nH]c2ccccc2c1=O)NCc1cccc(Cl)c1,x,x,-25%,-19%,x
O=C(CN1CCN(c2ccccc2)CC1)Nc1ccncc1,9%,-1%,18µM*,u,24
COc1ccccc1CNC(=O)C1(C)CCN1C(=O)C1(c2ccccc2)CC1 (stereo unspecified),-2%,1%,26µM*,16µM*,-26
CC(=O)c1ccccc1N(C(=O)c1ccco1)C(C(=O)NC1CCCC1)c1ccc(C)cc1 (stereo unspecified),5%,-4%,-22%,-10%,5
CCOc1ccc(N(CC(=O)N/N=C/c2cc([N+](=O)[O-])ccc2Cl)S(C)(=O)=O)cc1,-1%,-23%,23µM*,u,-11
CC(=O)N1CCCN(Cc2cn(-c3cccc(C)c3)nc2-c2cccc(F)c2)CC1,-4%,-12%,16µM*,u,-23
O=C(NNC(=S)Nc1ccccc1)c1ccco1,15%,-2%,-15%,11%,0
O=C(CCc1ccccc1Cl)Nc1cccc(S(=O)(=O)N2CCCC2)c1,-3%,-9%,u,-21%,-3
COc1ccc(C(=O)c2ccc(CC(=O)O)s2)cc1,-4%,-1%,-4%,-3%,-4
COc1ccc(-c2cc3c(=O)n(CC(=O)NCc4ccc(F)cc4)ncn3n2)cc1,0%,-2%,u,u,18
CC(C)(C)c1cc(OS(C)(=O)=O)ccc1O,-9%,-21%,u,7%,13
CCc1nc2ccc(C(=O)N3CCN(c4ccccc4)CC3)cn2c1N(C)CCC(C)C,u,6.5µM*,21µM*,u,-10
Cc1cccc(NC(=O)c2nc[nH]c2C(=O)NC[C@H](C)O)c1,8%,-1%,u,-20%,-28
COC(=O)c1c(OCc2ccccn2)cc(=O)n2c1CCN(Cc1cccc(C(F)(F)F)c1)CC2,x,x,-8%,7%,x
CCOC(=O)CSc1nc(-c2ccccn2)ncc1OC,7%,8%,4.6µM*,8.2µM*,33
CC(=O)N(C)c1ccc(NC(=S)Nc2ccc(C(C)C)cc2)cc1,1%,-2%,26µM*,16µM*,21
CCOC(=O)c1[nH]c2ccccc2c1NC(=O)C(C)(C)C,14%,13%,-24%,-1%,28
CC(C)C(N)c1csc(Nc2nncc3ccccc23)n1 (stereo unspecified),u,u,16µM*,u,0
CCN1CCCC1CNC(=O)c1ccc(Sc2ccccc2Cl)c([N+](=O)[O-])c1 (stereo unspecified),26µM*,u,u,u,-50*
C[C@H](CO)N1C[C@H](C)[C@@H](CN(C)S(=O)(=O)c2cn(C)cn2)Oc2ccc(NS(=O)(=O)c3ccccc3)cc2C1=O,0%,11%,2%,0%,-2
Cc1ccc(S(=O)(=O)Nc2cccc3ncccc23)s1,u,u,1µM*,0.92µM*,-112*
COc1ccccc1Nc1nn2c(=O)c3ccc(C(=O)NCCc4ccccc4)cc3nc2s1,x,x,2.9µM*,2.3µM*,x
CCCCOc1ccc2c(c1)/C(=C(\C(Cl)=C(Cl)Cl)[N+](=O)[O-])N2,9%,-2%,-22%,-24%,0
CC1=NN(Cc2ccccc2)C(=O)/C1=C\c1ccc(N(C)C)cc1,-5%,-8%,u,13µM*,19
